# Screening results: PubChem, National Center for Advancing Translational Sciences (NCATS)
# Compounds with a hit are over-represented: about 14% of the library has one in this group of screens.
# Pf growth 48h = inhibits P. falciparum growth in the first generation, 48 h | P. falciparum luciferase growth in erythrocytes, 48 h | Potency, µM (titrated, usually from 28.7 µM), actives largely listed as inhibitors | actives 5.9% (n = 310,000)
#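 Luciferase-expressing parasites in RBCs, 2% Hct / 0.1% parasitemia final; RPMI 1640 + 0.5% Albumax; 37 C, 5% CO2, one generation; luminescence read-out, lower signal = inhibition.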
# Sm TGR inh = blocks Schistosoma mansoni thioredoxin glutathione reductase | Q962Y6 | purified TGR, DTNB reduction, TNB absorbance 405 nm | Potency, µM (highest dose often 114 µM), hits mostly inhibitors | actives 3% (n = 360,000) | AID 485364; also: nearly all actives have a fitted effect of over 60% in size
#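 First, TGR (20 nM dispensed) and NADPH were mixed with compound. Second, a 15 min room-temperature incubation followed. Third, further NADPH and then DTNB were added to start the reaction. Finally, TNB absorbance was monitored kinetically.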
# HCMV inh = human cytomegalovirus inhibition; activity change, negative = inhibition, % at 57.5 µM; HFF cells, HCMV-luciferase reporter, 72 h; hits give low values; AID 1259415; actives 4.5% (n = 410,000); in the data active = activity change below about -60%; inconclusive = no clear call, values can overlap the other calls; inactive = above about -39%
#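 Screen run at 2 compound doses on HFFs infected with reporter HCMV, MOI 1 PFU/cell. Luciferase activity from cell lysates at 72 h post infection gave inhibition relative to buffer-only and Salinomycin wells.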
# FBPA Giardia inh = inhibitors of Giardia lamblia fructose-1,6-bisphosphate aldolase; A8B2U2; purified Giardia FBPA; Potency, µM (series often up to 59.6 µM), actives largely listed as inhibitors; actives 0.71% (n = 290,000); AID 2451; also: nearly all actives have a fitted effect of over 55% in size
# Target sequence (A8B2U2 whole entry, looked up): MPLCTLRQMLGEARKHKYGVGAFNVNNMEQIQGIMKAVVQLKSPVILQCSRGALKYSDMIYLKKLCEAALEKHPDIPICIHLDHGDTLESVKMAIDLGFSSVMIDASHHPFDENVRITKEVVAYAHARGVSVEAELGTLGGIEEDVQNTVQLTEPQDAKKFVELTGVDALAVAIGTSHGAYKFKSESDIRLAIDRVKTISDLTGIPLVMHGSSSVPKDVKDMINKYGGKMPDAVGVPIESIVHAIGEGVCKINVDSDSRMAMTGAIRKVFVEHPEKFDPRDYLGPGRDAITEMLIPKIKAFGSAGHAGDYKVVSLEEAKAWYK
#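 Giardia FBPA (40 nM reagent) was preincubated 10 min at RT with compound (up to 57.5 uM final), then substrate plus GAPDH/TPI/NAD/arsenate coupling system with diaphorase/resazurin was added; resorufin fluorescence (525/598 nm) was read after 20 min.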
# Pf growth 96h = P. falciparum growth inhibition at 96 hours. P. falciparum luciferase reporter growth, 96 h. Potency, µM (highest dose often 28.7 µM), most hits filed as inhibitors. actives 6.9% (n = 320,000)
#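 Delayed-death screen, second-generation endpoint: infected erythrocytes, 2% hematocrit, 0.05% parasitemia final; 96 hours at 37 C, 5% CO2; luciferase detection reagent; luminescence decrease equals reduced growth.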
# Hits are given with their value; . = inactive; ? = inconclusive; / = no result shown; ! = not confirmed by another sample; [ ] = dose if it differs, or a comment. Unless noted, calls follow the shape of the dose curve; as a rule, active = well fitted curve in the direction sought with a large enough effect; inconclusive = small, poorly fitted or top-dose-only effect, or another doubt; inactive = no such curve, though single readings can be large; an effect the other way counts as inactive or inconclusive.
SMILES,Pf growth 48h,Sm TGR inh,HCMV inh,FBPA Giardia inh,Pf growth 96h
Cc1oc(-c2ccccc2F)nc1CS(=O)CC(=O)NC1CCCC1 (stereo unspecified),.,14µM,.,.,.
CCCCCCc1ccc(N2C[C@H](Cc3ccccc3)[C@@H](CC(=O)Nc3ccccc3)C2=O)cc1,?,.,.,.,?
CC(OC(=O)C1CCN(c2ccc(C(F)(F)F)cn2)CC1)C(=O)Nc1cccc([N+](=O)[O-])c1 (stereo unspecified),12µM,.,.,/,?
O=[N+]([O-])c1cc2cccnc2c2ncccc12,4.7µM,.,-97,?,9.3µM
COc1ccc(C2c3c(ncn(CCN4CCOCC4)c3=N)Oc3ccc4ccccc4c32)cc1 (stereo unspecified),9.3µM,.,?,.,/
Cc1cc(C)cc(N(C(=O)c2ccccn2)C(C(=O)NC2CCCCC2)c2cccs2)c1 (stereo unspecified),?,.,?,.,?
CCc1nc2c(OCc3ccc(Cl)cc3)cccn2c1N(C)C(=O)c1ccco1,/,/,-77,/,/
CCOC(=O)Nc1ccc(S(=O)(=O)N2CCOCC2)cc1,.,.,.,.,.
CCCCC[n+]1ccn(-c2nc3ccccc3nc2[N-]S(=O)(=O)c2ccc(C)cc2)c1,.,.,.,/,?
O=C(CCSCc1ccccc1Cl)N1CCN(c2ccc(F)cc2)CC1,/,.,-63.8,/,/
CCc1ccc(OCC(=O)Nc2nnc(C3CCCC3)s2)cc1,.,.,.,/,.
COc1cccc(C2CC3C(=O)C=CC2N3Cc2ccccc2)c1 (stereo unspecified),.,.,-97,.,?
CCOc1ccc(NC(=O)C2CCCN(S(=O)(=O)c3ccc4c(c3)CCCN4C(C)=O)C2)cc1 (stereo unspecified),12µM,.,.,.,?
CCN(CC)CCCNC(=O)Cc1ccc(NC(=O)N2CCCCc3ccccc32)cc1,/,.,.,/,/
CCN(CC)S(=O)(=O)c1cccc(NC(=O)C2SC(=Nc3ccc(C)cc3C)C(C(=O)NCC3CCCO3)=C2N)c1 (stereo unspecified),9.3µM,.,.,.,/
Cc1cccc(N2CCN(C(=O)COc3noc4nc(C)cc(C)c34)CC2C)c1 (stereo unspecified),/,/,.,/,/
COC(=O)c1cccc(NC2CC(=O)N(c3ccc(OC)c(OC)c3)C2=O)c1 (stereo unspecified),?,35µM,.,.,/
CCC(OC(=O)c1ccc(S(C)(=O)=O)c([N+](=O)[O-])c1)C(=O)NC1C2CC3CC(C2)CC1C3 (stereo unspecified),/,/,-95,/,/
Cc1ccnc2nc(C(=O)OCC(=O)N(CC(C)C)C3CCS(=O)(=O)C3)nn12 (stereo unspecified),?,.,.,/,?
Cc1ccc(C)c(NC(=O)C(C)N2C(=O)c3ccccc3C2=O)c1 (stereo unspecified),.,.,.,.,.
C/C(=N/NS(=O)(=O)c1cc(C)ccc1C)c1ccc2c(c1)OCO2,.,.,.,.,12µM
Cn1c(CN2CCCC2)nc2cc(NC(=O)COc3ccc([N+](=O)[O-])cc3)ccc21,13.1µM,.,.,.,?
COc1cccc(C2=NC(C)(C)NC(c3ccccc3O)C2)c1 (stereo unspecified),9.3µM,.,.,.,.
N#Cc1c(N)nc(Sc2ccc(Cl)cc2)c(C#N)c1-c1ccccc1Cl,?,.,-77.9,.,7.38µM
CCC(=O)Nc1ccc(OCC2CCCO2)cc1 (stereo unspecified),.,.,.,.,12µM
SMILES,Pf growth 48h,Sm TGR inh,HCMV inh,FBPA Giardia inh,Pf growth 96h
COc1cccc(-c2cc(C(=O)NCC3CCCO3)c3cc(Br)cc(C)c3n2)c1 (stereo unspecified),?,.,-60.3,.,?
CS(=O)(=O)N1CCC2(CCN(C(=O)Nc3cccc(F)c3)CC2)CC1,/,/,/,.,/
CCc1ccc(-c2cc(C)no2)cc1S(=O)(=O)NCCc1ccc(OC)c(OC)c1,.,.,.,.,12µM
Cc1nc(N2CCN(Cc3ccc4c(c3)OCO4)CC2)c2cc(-c3ccccc3)sc2n1,12µM,.,.,.,?
COc1ccc(CCC(=O)NCc2ccc3c(c2)CCN3C(=O)c2ccc(Cl)cc2)cc1,/,.,.,/,/
CCC(=O)N1N=C(c2c(O)n(C)c(=O)n(C)c2=O)CC1c1ccccc1 (stereo unspecified),?,.,?,?,?
O=C(N/N=C/c1ccccc1)c1ccc(CN2C(=O)c3cccc4cccc2c34)cc1,.,.,.,.,.
Cc1ccc(S(=O)(=O)N2CCC(Oc3cccc(C(F)(F)F)c3)CC2)cc1,.,.,.,.,2.3µM
Cc1ccc(S(=O)(=O)c2nc(-c3cccs3)oc2SC(C)C)cc1,/,.,.,/,/
Cc1ccc(S(=O)(=O)C(NC(=O)c2ccccc2)=C(Cl)Cl)cc1,/,/,-74,/,/
